This is an account of results in PubChem BioAssay AID651558 (National Center for Advancing Translational Sciences (NCATS), 2012).

Molecules are shown by their SMILES. Among all 1,200 compounds or so, about 480 (40%) were called active. Inconclusive results (about 29%) are left out. Some of the results follow. Values without a mark were called inactive. The call rests on the fitted dose curve; in most records, active means well fitted inhibition curve with a large enough effect; inconclusive means small, poorly fitted or top-dose-only effect; inactive means no such curve, though single readings can be large or run the other way.
On the % scale 0 is the no-effect control and ±100 the full control effect; potency means the concentration at half of the fitted maximal effect.

The assay in a line: qHTS Assay to Find Inhibitors of Chronic Active B-Cell Receptor Signaling: Hit Validation in Primary Screen. Further: nearly all actives have a fitted effect of over 75% in size. The note with it: ABC-DLBCL IkB-luc/CBR ratio luminescence, 4 h; series mostly up to 46.1 µM; activity change, negative = inhibition: at the top concentration. An outline of the steps:
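Concentration series (3 nM to 46 uM) tested on TMD8 cells induced with doxycycline for 4 h. Filter-corrected green (IkBa fusion) over red (unfused) luciferase signal; Data were normalised to 10 uM MG-132 and untreated cell wells.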
With `CCOc1cc(CNc2ccc3c(c2)OCCO3)cc(Br)c1OCC`, the Potency was 5170 nM (active). Take `S=c1c2c(nc3nc[nH]n13)CCC2`: the “activity change, negative = inhibition” value is -4.25%. On the same count and under the same terms, to `CC(/C=C/c1ccccc1)=N\NC(=S)NC(C)C` belongs 28.3%. For the compound `COc1ccc(/C(C)=N/Nc2ccc(C(=O)O)cc2)cc1OC`, the Potency is 23.1 nM (active).

On to `Cc1ccc(NC(=S)NNC(=S)Nc2ccc(C)cc2C)cc1`, for which the Potency was 1840 nM (active). Consider `COc1ccc(/C=N/NC(=O)c2[nH]c3ccc(Br)cc3c2-c2ccccc2)c(C(=O)O)c1OC`, for which the “activity change, negative = inhibition” value is 11.4%. On the same count and under the same terms, as for `Cc1ccc2[nH]c(C(=O)N/N=C/c3ccccc3C(=O)O)c(-c3ccccc3)c2c1`, the figure is 5.85%; as for `O=[N+]([O-])c1cc(Cl)c2cccnc2c1O`, -5.39%. In the case of `Cc1ccc(/C=N/NC(=O)c2n[nH]c3c2CCCC3)cc1`, the Potency was 206 nM (active). `C=CCn1c(O)c(N=NC(=S)Nc2ccccc2C)c2cc(S(=O)(=O)N3CCOCC3)ccc21`: the “activity change, negative = inhibition” value is -8.84%. For `CCOc1ccc(C(=O)c2cc([N+](=O)[O-])ccc2N2CCOCC2)cc1`, the Potency was 116 nM (active). Same read-out and setting: to `COc1cc2c(cc1OC)-c1cc(NC3CCCCCC3)nc(=O)n1CC2` belongs 9200 nM (active). As to `C#CCOCCOCCOCCNc1nc(N2CCN(C(=O)[C@H](C(C)C)n3cc(CCO)nn3)CC2)nc(N2CCN(C(=O)[C@H]([C@@H](C)CC)n3cc(CCCN=C(N)N)nn3)CC2)n1`, the “activity change, negative = inhibition” value is 49.8%. As for `C=CCC(CC(O)COCCC)C(=O)NNC(=S)Nc1ccccc1` (stereo unspecified), the “activity change, negative = inhibition” value was -5.99%.

Consider `S=c1[nH]cnc2sc(-c3ccccc3)cc12`, for which the “activity change, negative = inhibition” value is -6.35%. With `CCOC(=O)C1=C(O)/C(=C/c2ccc(OCC(=O)O)c(OCC)c2)SC1=Nc1ccccc1`, the “activity change, negative = inhibition” value is -14.4%.

For the compound `Cc1cc(C)nc(SCc2ccc(C(=O)N/N=C/c3cccnc3)cc2)n1`, the “activity change, negative = inhibition” value is 31.9%.

Consider `COc1ccc(N2C(=O)CS/C2=N\C(=S)Nc2ccccc2)cc1`, for which the “activity change, negative = inhibition” value was 0.626%. For `CCCC1=Nc2cc(C(=O)NCCCOC(C)C)ccc2Sc2ccccc21`, the Potency was 20600 nM (active). For `CCOc1cc(NC(=O)CCl)c(OCC)cc1NC(=O)CCl`, the Potency is 5800 nM (active). The same measure, in the same setting: to `O=C(N/N=C/c1ccc(Cl)cc1)c1n[nH]c2c1CCCC2` belongs 2060 nM (active). `O=C1NC(=Nc2ccc(O)cc2)S/C1=C\C=C\c1ccco1`: the Potency was 2910 nM (active). Take `CCOC(=O)c1c(C)c(C(=O)OCC)n(C)c1C`: the Potency is 6510 nM (active).

In the case of `Cc1ccc2[nH]c(C(=O)NN=C3CCCCC3)c(-c3ccccc3)c2c1`, the “activity change, negative = inhibition” value was -0.622%. Turning to `COc1ccc(C(=O)c2cc([N+](=O)[O-])ccc2N2CCOCC2)cc1`, the Potency was 2060 nM (active). Still for that read-out and setting: as for `Cc1cc(C)c2nc3sc(C(=O)N4CCOCC4)c(N)c3cc2c1`, the figure is 1460 nM (active). With `COC(=O)c1cn(C(=O)c2ccc(OC)cc2)c2ccccc12`, the “activity change, negative = inhibition” value was 38.5%.

In the case of `Cc1cc(=O)oc2cc(OCC3CC(c4ccccc4Cl)=NO3)ccc12` (stereo unspecified), the Potency was 2590 nM (active). Same read-out and setting: as for `O=C(c1ccc(Cl)cc1)c1cc([N+](=O)[O-])ccc1N1CCOCC1`, the figure is 5800 nM (active); as for `CCOCCCNC(=O)c1ccc2c(c1)N=C(CC)c1cc(Br)ccc1S2`, 259 nM (active). On to `CCCC1=Nc2cc(C(=O)NCCCOCC)ccc2Sc2ccccc21`, for which the Potency was 1030 nM (active).

As for `CC1=NN(C(N)=S)C(=O)C1N=Nc1cccc(C)c1` (stereo unspecified), the “activity change, negative = inhibition” value is 21%. On to `C=CCn1c(SC2CCOC2=O)nc2sc(C)c(C)c2c1=O` (stereo unspecified), for which the “activity change, negative = inhibition” value was -15.6%.

In the case of `CCCCOc1ccc2c(C)cc(=O)oc2c1OCCCC`, the “activity change, negative = inhibition” value is -11.1%. On the same count and under the same terms, to `CC1=C/C(=N\NC(=S)NCc2ccccc2)CC1` belongs -7.8%. Take `CCC1=Nc2cc(C(=O)NCCCOC)ccc2Sc2ccccc21`: the Potency is 2060 nM (active).

Turning to `O=C(c1cc([N+](=O)[O-])ccc1N1CCOCC1)N1CCN(c2ccccc2)CC1`, the Potency is 3260 nM (active). On the same count and under the same terms, to `CCOc1c(Br)cc(CNc2ccc3c(c2)OCCO3)cc1OC` belongs 10300 nM (active); to `Cc1onc(-c2ccccc2)c1-c1nc2cc(Cl)ccc2c(=O)o1`, 2310 nM (active); to `Cc1ccc(NC(=O)/C=C/c2ccco2)nc1`, 1160 nM (active).

`CSc1nc(SCC(=O)NCc2ccco2)c2c3c(sc2n1)COC(C)(C)C3`: the Potency is 20600 nM (active). Still for that read-out and setting: as for `Cn1cccc1/C=C1\SC(=Nc2ccc(O)cc2)NC1=O`, the figure is 1030 nM (active); as for `COc1cc2c(cc1OC)-c1cc(NC3CCCCC3)nc(=O)n1CC2`, 23100 nM (active). For `O=C(COc1ccccc1-c1ccccc1)NN=C1CCCC1`, the “activity change, negative = inhibition” value is -6.57%. With `Cc1ccc(/C=[N+](\[O-])c2ccc(N(C)C)cc2)c2nsnc12`, the “activity change, negative = inhibition” value is -2.78%. On to `Cc1cccc(NC(=O)c2ccc(C(=O)Nc3cccc(C)c3)nc2)c1`, for which the Potency was 10300 nM (active). Turning to `O=C(N/N=C/c1ccc(Cl)cc1)c1sccc1OCc1ccc(F)cc1`, the Potency is 5170 nM (active). On the same count and under the same terms, as for `O=C(COc1ccc(Oc2ccccc2)cc1)NCc1cn2ccccc2n1`, the figure is 11600 nM (active). For the compound `COc1ccccc1C1=NOC(COc2ccc3c(C)cc(=O)oc3c2)C1` (stereo unspecified), the Potency is 8200 nM (active). Consider `C/C(=N/NC(=O)COc1cc(C)ccc1C(C)C)C(=O)O`, for which the “activity change, negative = inhibition” value was -2%.

As for `O=Cc1cc2ccccc2nc1SCc1ccc(Cl)c(Cl)c1`, the “activity change, negative = inhibition” value is -22.9%.
